Screens from PubChem BioAssay.
Not all results are given here.
aSyn UTR act: Activators via SNCA 5'UTR binding, MLPCN | 300,000 compounds, 7.1% hits | alpha-synuclein 5'UTR reporter, activators screen | activity score, % (tested at 7.5 µM), hits read low; in the data active = activity score below about -60%
Large screens that a line does not name were inactive.

C/C=C(\C)C(=O)N[C@@H](c1ccccc1)[C@@H](O)C(=O)O[C@H]1C[C@@]2(O)[C@@H](OC(=O)c3ccccc3)C3[C@](C)(C(=O)[C@H](O)C(=C1C)C2(C)C)[C@@H](O)C[C@H]1OC[C@@]31OC(C)=O (some centres not stated)	none
CN(C)c1ccc(-[n+]2c(-c3ccccc3)cc(-c3ccccc3)cc2-c2ccccc2)cc1	none
CCN1CCN(c2nc3ccccc3s2)CC1	aSyn UTR act -131
CCOc1ccc2nc(N3CCC(C(=O)N4CCC5(CC4)OCCO5)CC3)sc2c1	aSyn UTR act -82
CC(=O)c1ccc(-c2ccccc2)cc1	aSyn UTR act -81
CCCCCCCSc1cc(OC)c(CCNC)cc1OC	none
Cc1ccc2nc(N3CCC(C(=O)N4CCC5(CC4)OCCO5)CC3)sc2c1	aSyn UTR act -78
Cc1nc2ccccc2c(=O)n1-c1ccc(Cl)c(Cl)c1	aSyn UTR act -138
Cc1ccc(-c2cc(-c3ccccc3)cc(-c3ccccc3)[n+]2-c2ccccc2)cc1	none
CN(C)C(=O)Oc1ccc(-c2cn3cc(C(F)(F)F)ccc3n2)cc1	aSyn UTR act -86
C[C@@H]1C[C@H]2OC(=O)C3(CO3)[C@H]2[C@H](O)[C@]2(C)C(=O)C3OC3[C@@H]12 (some centres not stated)	aSyn UTR act -63
Cc1ccc(CN2C3CCCC2CC(NC(=O)Nc2cccc(F)c2)C3)cc1 (configuration not stated)	aSyn UTR act -99
O=C(Nc1ccc2c(c1)OCO2)c1cn(Cc2ccc(F)cc2)nn1	aSyn UTR act -76
O=[N+]([O-])c1ccc(NC2CCCC2)c2ccncc12	none
CC[C@@]1(O)C(=O)OCc2c1cc1n(c2=O)Cc2cc3c(NC(=O)CN)cccc3nc2-1	none
Cc1cccc(Cn2cc(C=O)c3ccccc32)c1	none
CN(C)c1ccc(/C=C2/C(=N\O)C3CCN2CC3)cc1	aSyn UTR act -133
CC1CCN(CC(=O)c2ccc3c(c2)OCCO3)CC1	aSyn UTR act -77
Cc1cc(N=Nc2ccccc2C)ccc1N	aSyn UTR act -103
Cc1ccc(/C=C2\C(=O)NC(=S)N(c3ccc(F)cc3)C2=O)s1	aSyn UTR act -116
Cn1ncnc2c(=O)n(C)c(=O)nc1-2	none
O=C(C1CCN(c2nc3ccc(Br)cc3s2)CC1)N1CCC2(CC1)OCCO2	aSyn UTR act -80
C=C1C(=O)O[C@@H]2C[C@@H](C)[C@H]3C=CC(=O)[C@]3(O)C[C@@H]12	aSyn UTR act -117
CC(=O)c1ccc(OC(=O)N(C)c2ccccc2)cc1	aSyn UTR act -66
Cc1cc(C(=O)CS(=O)(=O)c2ccccc2)cc(C)c1OC(=O)N(C)C	aSyn UTR act -71
CCN1/C(=C\C=C\C2=[N+](CC)c3ccccc3C2(C)C)C(C)(C)c2ccccc21	none
CCCCCCn1c(=O)c(C(=O)Nc2c(C)n(C)n(-c3ccccc3)c2=O)c(O)c2ccccc21	aSyn UTR act -76
Cc1ccc(-n2c(C)nc3cc(Cl)ccc3c2=O)nc1	aSyn UTR act -117
COc1ccc(-c2cc(=Nc3ccccc3)c3cc(C)ccc3o2)cc1	aSyn UTR act -100
CCC(=NCCC1=CCCCC1)c1c(O)[nH]c(=O)[nH]c1=O	none
CC[n+]1c(/C=C/C=C/c2ccc(N(C)C)cc2)sc2ccccc21	none
O=Cc1cn(Cc2ccc([N+](=O)[O-])cc2)c2ccccc12	none
CN(C)C(=O)Oc1ccc2c(=O)c(Oc3ccccc3Br)coc2c1	aSyn UTR act -77
CCOc1ccccc1-n1c(O)c(C=Nc2ccc(N(CC)CC)cc2)c(=O)[nH]c1=O	aSyn UTR act -66
Cc1cc(C(=O)Nc2ccc3c(c2)OCCO3)nn1C(C)(C)C	aSyn UTR act -136
CC(C)c1ccc(N2C(=O)NC(=O)/C(=C\C=C\c3ccco3)C2=O)cc1	aSyn UTR act -70
O=Cc1cn(Cc2ccc(F)cc2)c2ccccc12	none
COc1cc(/C=C(/C)[N+](=O)[O-])ccc1OCc1ccccc1Cl	aSyn UTR act -134
O=c1[nH]c(=S)[nH]c(O)c1N=Nc1ccc(SC(F)F)cc1	aSyn UTR act -72
C=C1C(=O)O[C@@H]2C[C@@H](C)[C@@H]3C=CC(=O)[C@@]3(C)[C@@H](O)[C@H]12	none
N#CSCC(=O)N1c2ccccc2CCc2ccccc21	aSyn UTR act -84
O=C1NC(=O)N(Cc2ccccc2)C(=O)/C1=C/C=C/c1ccco1	aSyn UTR act -296
NC(=S)c1cn(C2OC(CO)C(O)C2O)c2ncnc(N)c12 (configuration not stated)	none
CC(C)(C)C(=O)c1cn(CC(=O)NCc2ccco2)c2ccccc12	aSyn UTR act -143
CC12CC[C@H]3[C@@H](CCC4(O)C[C@H](O)CCC34/C=N/NC(=O)c3ccccc3F)C1(O)CCC2C1=CC(=O)OC1 (some centres not stated)	none
